Pf growth 48h: P. falciparum growth inhibition at 48 hours (one generation); AID 504832; Potency, µM (doses to about 28.7 µM), actives largely listed as inhibitors; 5.9% of 310,000 active; P. falciparum luciferase growth in erythrocytes, 48 h
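Compounds are pin-transferred into medium, infected erythrocytes (2% hematocrit, 0.1% parasitemia final) are added, and plates sit one parasite generation at 37 C in 5% CO2. Detection reagent is then added and luminescence measured.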
Shiga inhibitor: inhibitors of Shiga toxin in Vero cells | Vero cells, Shiga toxin protein synthesis inhibition reporter | inhibition, % at 38.7 µM | 9.2% of 290,000 active | AID 2315; in the data active = inhibition mostly above about 28%, no sharp cut-off; inactive = mostly below about 43%
CHX counter: counter-screen hit for Shiga toxin inhibitors, cycloheximide | cell reporter, cycloheximide protein synthesis inhibition counterscreen | max response, % | 12% of 300,000 active; in the data active = max response mostly above about 13%, no sharp cut-off; inactive = mostly below about 14%; note: read at 38.3 µM for the half of the compounds with a filed dose
Pf growth 96h: inhibits malaria parasite growth, 96 h; P. falciparum luciferase reporter growth, 96 h; Potency, µM (doses to about 28.7 µM), usual class: inhibitors; 6.9% of 320,000 active; AID 504834
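P. falciparum expressing integrated firefly luciferase, in erythrocytes at 2% hematocrit, 0.05% parasitemia, incubated with compounds 96 h at 37 C, 5% CO2. Growth inhibition read as loss of luminescence; two-generation exposure targets delayed-death apicoplast inhibitors.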
Of the large screens only hits and unclear results are named; the others gave an inactive call. A selection: hits, their analogues and other compounds. The true share with any hit is near 21%. Unless noted, calls come from the whole dose curve; as a rule, active = well fitted inhibition curve with a large enough effect; inconclusive = small, poorly fitted or top-dose-only effect, or another doubt; inactive = no such curve, though single readings can be large or run the other way.

COc1ccc(-c2nc(N/N=C(\C)c3ccc(O)cc3)c3ccccc3n2)cc1	Pf growth 48h inconclusive, Shiga inhibitor 72, CHX counter 29
COc1ccccc1/C=C/CN1CCCC(CCC(=O)NCc2ccc(F)c(F)c2)C1 (stereo not drawn)	Pf growth 48h inconclusive
COc1cccc(CNC(=O)CCc2nc3cc(S(=O)(=O)N4CCOCC4)ccc3n2C)c1	Pf growth 96h inconclusive (no result: Shiga inhibitor, CHX counter)
Cc1ccc(NC(=O)Nc2nc(-c3ccc(C)s3)cs2)cc1	Pf growth 96h 15µM
O=C(Nc1ccccc1C(=O)N1CCCCC1)c1ccccc1C(F)(F)F	Pf growth 48h inconclusive
CN=C1S/C(=C\c2ccc(N3CCOCC3)cc2C)C(=O)N1C	none
Cc1ccc(C(C(=O)NC2CCCCC2)N(Cc2cccnc2)C(=O)C2COc3ccccc3O2)o1 (stereo not drawn)	Pf growth 48h 5.2µM
C=CCN1CCN(C(c2cccc(OC)c2OC)c2nnnn2CCC(C)C)CC1 (stereo not drawn)	Pf growth 48h 7.4µM
CCCCNC(=O)N1CCN(c2ccccc2OCC)CC1	Pf growth 96h inconclusive
O=C(c1cc(C(=O)NCc2ccccc2)c(=O)n(Cc2ccccc2)c1)c1cc(Cl)ccc1O	Pf growth 48h 2.33µM, Pf growth 96h 0.657µM
CCN(Cc1nc2ccccc2c(=O)[nH]1)C(=O)c1cccc(OCc2c(C)noc2C)c1	Pf growth 48h 6.6µM, Pf growth 96h inconclusive (no result: Shiga inhibitor, CHX counter)
COc1ccc(S(=O)(=O)Nc2cc3c(cc2C(C)=O)OCO3)cc1	none
N#CCC(=O)Nc1ccc(C(=O)OCC(=O)Nc2ccc3ccccc3c2)cc1	Pf growth 48h 13.1µM (no result: Shiga inhibitor, CHX counter)
FC(F)(F)c1ccccc1-c1nc(-c2ccncc2)no1	Pf growth 48h inconclusive, Shiga inhibitor 47, CHX counter 40
CC(OC(=O)c1ccc([N+](=O)[O-])s1)C(=O)NC1CCCCC1C (stereo not drawn)	Pf growth 48h 13.1µM, Pf growth 96h inconclusive (no result: Shiga inhibitor, CHX counter)
Cc1noc(C(=O)Nc2cccnc2)c1Cl	none (no result: Pf growth 48h)
Cc1nnc(SCc2nc3ccccc3s2)n1-c1ccccc1	Shiga inhibitor 87.4, CHX counter 29.9, Pf growth 96h inconclusive
COc1ccc(NC(=O)N(Cc2cc3cc(C)ccc3[nH]c2=O)CC2CCCO2)cc1 (stereo not drawn)	Pf growth 48h 3.3µM
O=C(NNC(=O)C12CC3CC(CC(C3)C1)C2)c1csc(N2CCOCC2)n1	Pf growth 48h inconclusive, Pf growth 96h 13µM (no result: Shiga inhibitor, CHX counter)
CCCc1nn2c(=O)cc(CSCC(=O)Nc3ccc(OC)cc3)nc2s1	none
c1ccc(-c2ccc(OCCCn3cncn3)cc2)cc1	Shiga inhibitor 60.9, CHX counter 40.6, Pf growth 96h inconclusive
Cc1c(Cl)cccc1-n1c(SCC(=O)N2CCC(C(=O)O)CC2)nc2ccccc2c1=O	Pf growth 48h inconclusive, Pf growth 96h inconclusive
O=C1CCCc2[nH]c(-c3ccccc3)nc21	Shiga inhibitor 59, CHX counter 37, Pf growth 96h inconclusive
COc1ccc(/C=C/C(=O)OCC(=O)Nc2ccc3[nH]c(=O)[nH]c3c2)cc1OC	none (no result: Shiga inhibitor, CHX counter)
C/C(=N\NC(=O)c1ccccc1NC(=O)c1ccc(Cl)cc1)c1ccncc1	Pf growth 96h inconclusive
CCc1ccccc1Nc1ncnc2ccccc12	none
COc1ccccc1NC(=O)c1ccc(-c2ccccc2[N+](=O)[O-])o1	Shiga inhibitor 114.8, CHX counter 59.7
CCCc1cc(O)c2c(C)cc(=O)oc2c1	Pf growth 48h inconclusive, Pf growth 96h 12µM
O=C(NCc1ccco1)c1ccc(N2CCOCC2)c([N+](=O)[O-])c1	Pf growth 96h inconclusive
O=C(O)c1ccc(N2N=C(c3ccccc3)CC2c2ccccc2)cc1 (stereo not drawn)	Shiga inhibitor 57, CHX counter 14
CCN(CC)C(=O)CN1CCN(Cc2ccc3c(c2)OCO3)CC1	none
CC(C)[C@H]1COC(NC2=N[C@@H](C(C)C)CO2)=N1	none
CC(C)(C)c1ccc(CNc2ccc([N+](=O)[O-])cn2)cc1	Shiga inhibitor 80.5, CHX counter 23.5, Pf growth 96h inconclusive
CCCN(CCC)C(=O)c1cc([N+](=O)[O-])cc2c1-c1ccc([N+](=O)[O-])cc1C2=C(C#N)C#N	Pf growth 48h 12µM, Pf growth 96h 12µM
CCn1cc(S(=O)(=O)c2ccc(C)cc2)c(=O)c2cc(OC)ccc21	none
CCCCCC1CCC(c2ccc(C(N)=O)cc2)CC1 (stereo not drawn)	Pf growth 96h 2.94µM
COc1cc(C(Nc2ccc(S(=O)(=O)N3CCC(C)CC3)cc2)C(=O)NCC2CCCO2)cc(OC)c1OC (stereo not drawn)	Pf growth 48h 13.1µM, Pf growth 96h inconclusive
CCc1ccccc1NC(=O)c1ccc(-n2c(C)ccc2C)cc1	Pf growth 48h inconclusive, Pf growth 96h 15µM
COC(c1ccccc1)c1nnc(CCC(=O)N(C)Cc2cccc(-n3cccn3)c2)o1 (stereo not drawn)	Shiga inhibitor 107, CHX counter 33
C/C=C(\C)c1nnc(NC(=O)OCC)s1	Shiga inhibitor 42.4, CHX counter 14.6 (no result: Pf growth 96h)
O=C(c1ccc(Br)o1)N1CCN=C1SCc1cccnc1	none (no result: Pf growth 48h)
O=C(Nc1ccccc1F)c1ccncc1	none
Cc1ccc(S(=O)(=O)n2cnc3ccccc32)cc1[N+](=O)[O-]	none
CC(=O)c1c(C)[nH]c(C2=NNC(=NCc3ccccc3)SC2)c1C	Pf growth 48h inconclusive
COc1cc(C(=O)COC(=O)c2cnc(C)cn2)ccc1OC(F)F	none
O=C(c1ccccc1)c1ccc(OCCCN2CCCC2)cc1	Shiga inhibitor 44, CHX counter 28
c1ccc(-c2nnc(-c3ccccc3)nn2)cc1	Pf growth 48h inconclusive, Shiga inhibitor 91, CHX counter 51, Pf growth 96h inconclusive
O=[N+]([O-])c1ccccc1N/N=C/c1ccc2c(c1)OCO2	Shiga inhibitor 68, CHX counter 40
Cc1cc(N/N=C/c2ccc(O)cc2)nc(NS(=O)(=O)c2ccccc2)n1	none
Cc1ccc(C(OCC(O)CNC(CO)C(O)c2ccc([N+](=O)[O-])cc2)c2ccccc2)cc1 (stereo not drawn)	Pf growth 48h inconclusive, Pf growth 96h inconclusive
C/C(N)=C(/C#N)C(=O)COC(=O)c1cc(-c2ccc(Br)cc2)nc2ccccc12	CHX counter 13, Pf growth 96h inconclusive
CCOC(=O)c1c(C)n(Cc2ccc3c(c2)OCO3)c2ccc(O)cc12	CHX counter 30 (no result: Pf growth 96h)
O=C(O)CCC(=O)Nc1ccc(Br)cn1	none (no result: Pf growth 96h)
CC(c1cccs1)N(Cc1ccco1)C(=S)Nc1ccccc1Cl (stereo not drawn)	Pf growth 96h inconclusive
Fc1ccc(-c2cc3nc(-c4ccccc4)cc(N4CCN(CCN5CCOCC5)CC4)n3n2)cc1	Pf growth 48h 1µM
Cc1c(Nc2ncccc2C(=O)O)cccc1C(F)(F)F	none (no result: Shiga inhibitor, CHX counter)
Cc1c(C(=O)N2CCCCC2CCN2CCCC2=O)oc2c(F)cccc12 (stereo not drawn)	none
N=c1c(C(=O)NC2CCCCC2)cc2c(=O)n3ccccc3nc2n1Cc1ccccc1	Pf growth 48h inconclusive, Pf growth 96h 5.86µM
Nc1nc(Nc2ccccc2)nc(N2CCCC2)c1[N+](=O)[O-]	Shiga inhibitor 58, CHX counter 39
O=C(N/N=C/C1CC=CCC1)c1cc(Br)ccc1O (stereo not drawn)	CHX counter 31
N/C(=N\OC(=O)c1ccccc1Cl)c1ccncc1	Shiga inhibitor 71.5, CHX counter 16.6
Cc1ccc(S(=O)(=O)N2CCOCC2)cc1C(=O)Nc1ccc2c(c1)OCCO2	none (no result: Shiga inhibitor, CHX counter)
Cc1c(CCOC(=O)c2cccc([N+](=O)[O-])c2)sc[n+]1CC(=O)c1ccccc1	Pf growth 48h inconclusive
CC1CCCN(Cc2ccc(OCc3ccccc3)cc2)C1 (stereo not drawn)	CHX counter 22
CCOC(=O)Cn1nnnc1C(CC)N(Cc1cc2ccc(C)cc2[nH]c1=O)C1CCCC1 (stereo not drawn)	Pf growth 48h inconclusive
COc1cccc(C(=O)N(Cc2cc3cc(C)ccc3[nH]c2=O)CC2CCCO2)c1 (stereo not drawn)	Pf growth 48h 9.3µM (no result: Pf growth 96h)

Source: PubChem BioAssay (National Center for Advancing Translational Sciences (NCATS))
